Source: PubChem (National Center for Advancing Translational Sciences (NCATS))
EPAC1 ag = EPAC1 (human) agonism. O95398. AID 720707. 360,000 compounds, 0.073% hits. EPAC1 agonist qHTS, biochemical assay; response scale: 100% = response to 6.5 mM cAMP. Potency, µM (highest dose often 154 µM), hits mostly activators; note: nearly all actives have a fitted effect of over 60% in size
Target sequence (O95398 whole entry, looked up): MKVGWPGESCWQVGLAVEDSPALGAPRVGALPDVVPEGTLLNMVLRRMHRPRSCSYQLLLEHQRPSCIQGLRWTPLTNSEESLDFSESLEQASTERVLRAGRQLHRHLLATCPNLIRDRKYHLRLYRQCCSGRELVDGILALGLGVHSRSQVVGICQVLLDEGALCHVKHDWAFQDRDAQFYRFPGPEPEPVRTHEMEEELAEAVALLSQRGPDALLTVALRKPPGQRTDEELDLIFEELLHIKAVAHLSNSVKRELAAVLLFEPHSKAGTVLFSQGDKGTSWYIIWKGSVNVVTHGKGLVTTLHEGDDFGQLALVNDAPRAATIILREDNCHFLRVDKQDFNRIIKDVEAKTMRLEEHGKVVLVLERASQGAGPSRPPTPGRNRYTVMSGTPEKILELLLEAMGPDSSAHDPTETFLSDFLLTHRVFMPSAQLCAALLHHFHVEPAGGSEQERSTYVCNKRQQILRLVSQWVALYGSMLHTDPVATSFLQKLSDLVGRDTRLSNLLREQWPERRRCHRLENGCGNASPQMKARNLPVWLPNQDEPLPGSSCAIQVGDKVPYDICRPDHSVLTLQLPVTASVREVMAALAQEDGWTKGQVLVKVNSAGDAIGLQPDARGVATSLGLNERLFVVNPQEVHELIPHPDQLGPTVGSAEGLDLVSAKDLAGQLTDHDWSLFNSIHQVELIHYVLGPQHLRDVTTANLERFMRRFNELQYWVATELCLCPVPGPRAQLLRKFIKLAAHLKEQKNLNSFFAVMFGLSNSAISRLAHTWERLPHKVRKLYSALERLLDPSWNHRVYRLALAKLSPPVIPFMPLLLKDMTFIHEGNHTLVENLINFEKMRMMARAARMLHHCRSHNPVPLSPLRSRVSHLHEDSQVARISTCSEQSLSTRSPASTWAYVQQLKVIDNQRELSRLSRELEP
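EPAC1 100 nM, Rap1B–BODIPY-GDP 250 nM, unlabeled GDP 50 uM; compound titration; 5 min RT; kinetic read ex480/em540 at 5-min intervals ×30 min; data normalized to 6.5 mM cAMP agonist control.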
USP1 inh = inhibitors of human USP1/UAF1 deubiquitinase; O94782; recombinant USP1/UAF1, Ub-Rhodamine cleavage fluorescence; Potency, µM (highest dose often 57.1 µM), actives largely listed as inhibitors; 390,000 compounds, 0.23% hits; AID 743255; note: nearly all actives have a fitted effect of over 60% in size
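1 nM enzyme complex + cpd, 15 min RT; start with Ub-Rho 150nM final; kinetic fluorescence ex 480/em 540, 6 reads q60 s. Buffer 50mM HEPES pH 7.8, 0.5mM EDTA, 0.1 mg/ml BSA, 1mM TCEP, 0.01% Tween-20.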
BRCA1 expr up = BRCA1 expression activation; 380,000 compounds, 1.1% hits; MCF7-BRCA1-FFLuc reporter, luminescence, 48 h; response scale: scaled: vehicle 0%, 10 µM genistein 100%; AID 624202; Potency, µM (highest dose often 46.1 µM), usual class: activators; note: nearly all actives have a fitted effect of over 80% in size
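Luminescence from a BRCA1-driven firefly luciferase in MCF7 cells was read after 48 h compound exposure at 37 C. Data normalized against DMSO and a 10microM genistein activation control, then curve-fitted across the titration.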
EPAC2 antag = blocks human EPAC2 exchange factor | AID 720708 | Potency, µM (highest dose often 114 µM), hits mostly inhibitors | EPAC2 GEF exchange of Rap1B-BODIPY-GDP, fluorescence | 360,000 compounds, 0.18% hits | Q8WZA2; note: nearly all actives have a fitted effect of over 45% in size
EPAC1 antagonist = antagonists of human EPAC1; 360,000 compounds, 0.14% hits; Potency, µM (series often up to 115 µM), hits mostly inhibitors; AID 720709; O95398; EPAC1 GEF assay, Rap1b-BODIPY-GDP exchange fluorescence; note: nearly all actives have a fitted effect of over 50% in size
EPAC2 ag = EPAC2 (human) agonism. Potency, µM (doses to about 154 µM), hits mostly activators. EPAC2 activation, biochemical qHTS; response scale: 100% = 6.5 mM cAMP response. 360,000 compounds, 0.079% hits. Q8WZA2; note: nearly all actives have a fitted effect of over 50% in size
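Fluorescence exchange assay: 100 nM EPAC2 with 250 nM RAP1B-BODIPY-GDP and 50 uM GDP; compounds tested as a concentration-titration series (qHTS). Loss of Rap1-bound BODIPY-GDP fluorescence read at 480/540 nm; data normalized to 6.5 mM cAMP.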
Each line names hits and unclear results; the compound was inactive in the other large screens; ! = a repeat was not active. In the library only some 1.4% were active in any assay of this set; here they are far more common. Calls come from the whole dose curve; as a rule, active = well fitted curve in the direction sought with a large enough effect; inconclusive = small, poorly fitted or top-dose-only effect, or another doubt; inactive = no such curve, though single readings can be large; an effect the other way counts as inactive or inconclusive.

C/C(=N/NC(=O)c1cccc(N2CCCC2=O)c1)c1ccncc1	BRCA1 expr up 8.9µM
COc1ccccc1C(=O)NCCC(=O)NC1CCC(C)CC1 (stereo not given)	BRCA1 expr up 8.9µM
Cc1cc(NC(=O)c2cccc(Br)c2)n[nH]1	BRCA1 expr up 11µM
COc1cc(C(=O)Nc2ccc3c(c2)OCCO3)ccc1OC(F)F	BRCA1 expr up 11.2µM
CCOc1cc(-c2noc(-c3cccnc3)n2)ccc1OC	none
c1ccc(OCCSc2ncnc3nc[nH]c23)cc1	BRCA1 expr up 8.91µM
CCc1nnc(NS(=O)(=O)c2ccc(NC(=S)NC(=O)c3ccc(Br)cc3)cc2)s1	EPAC1 antagonist 56µM
Cc1ccc([N+](=O)[O-])cc1S(=O)(=O)Nc1cccc(S(=O)(=O)NC2=NCCC2)c1	USP1 inh inconclusive
CC(=O)N[C@@H](CC(=O)O)C(=O)O	none
CC1CCN(C(=O)CSc2c3c(nc4cc(Cl)ccc24)CCCC3)CC1	none (no result: EPAC1 ag, EPAC2 antag, EPAC1 antagonist, EPAC2 ag)
CC(C)c1cc(C(=O)Nc2cccc(Cl)c2)no1	BRCA1 expr up 7.1µM
CN1CCCC(C)(C(=O)Nc2ccc(-n3cccc3)cc2)C1 (stereo not given)	none (no result: USP1 inh)
CC(=O)Nc1ccc(NC(=O)C(C)Sc2nnc(-c3ccc4c(c3)OCO4)o2)cc1 (stereo not given)	EPAC1 antagonist inconclusive
Cc1cc(C2=NNC(=NCCc3ccccc3)SC2)c(C)n1CC1CCCO1 (stereo not given)	none
CN(C)c1ccc(/C=C(/C(=O)c2ccc(Cl)cc2Cl)n2cncn2)cc1	EPAC1 ag 100µM, USP1 inh inconclusive, EPAC2 ag 44.7µM
CN1CCC2(CC1)C1CN(C)CC=C1C(C#N)=C(N)C2(C#N)C#N (stereo not given)	EPAC1 ag inconclusive, USP1 inh 28µM!
O=C1C=C(Nc2cccnc2)c2ccccc2C1=O	USP1 inh 14µM, EPAC2 antag inconclusive, EPAC1 antagonist inconclusive
CC(N=c1ccccn1C(=O)Nc1ccc(F)cc1)c1ccco1 (stereo not given)	USP1 inh inconclusive
O=C(N/N=C1\CCc2ccccc21)c1ccc(O)cc1	BRCA1 expr up 2µM
C=CCN1C(=O)c2cccc3c(N4CCCCC4)ccc(c23)C1=O	USP1 inh inconclusive, EPAC2 ag 100µM
CCn1c(COc2ccccc2C)nc2ccccc21	BRCA1 expr up 7.9µM, EPAC1 antagonist inconclusive
O=C(O)c1ccc(-c2ccccn2)s1	BRCA1 expr up 10µM
c1coc(CNc2nc3ccccc3s2)c1	BRCA1 expr up 3.2µM
Cc1cc(C(=O)CSc2nc(N)cc(N)n2)c(C)n1C1CC1	USP1 inh inconclusive
CC(C)c1cc(C(=O)Nc2cc(Cl)ccc2O)no1	BRCA1 expr up inconclusive
Cc1cccc(-n2cnc(C(=O)NC3CCCCCC3)c2)n1	BRCA1 expr up 10µM
c1ccc(-n2nnc(-c3nccs3)n2)cc1	BRCA1 expr up 2.8µM
O=[N+]([O-])c1ccc(N/N=C/c2ccccc2)c(F)c1	BRCA1 expr up 8.9µM
CC(=O)c1cccc(NC(=O)CCc2c(C)nc3c(c(C)nn3-c3ccccc3)c2C)c1	none (no result: EPAC1 ag, BRCA1 expr up, EPAC2 antag, EPAC1 antagonist, EPAC2 ag)
CC(C)(C)c1ccc(-c2nc(C#N)c(NCCCn3ccnc3)o2)cc1	none
Cc1cc(C)c(S(=O)(=O)c2ccccc2C)c(OCCN(C)C)n1	none
CCN(CC)CCNc1c(C)cc(CO)c(Cl)c1C	none
COc1ccc(-c2cn3cccnc3n2)cc1NC(=O)C1CCCC1	none
CC(C)(C)Cc1c(-c2ccc(C#N)cc2)nc2c(Cl)cc(C(F)(F)F)cn12	EPAC1 antagonist inconclusive (no result: USP1 inh)
CCN(CC)c1ccc(NC(=O)c2ccc(Br)o2)cc1	BRCA1 expr up 2.8µM
Cc1ccnc(NC(=O)CCC(=O)N(CC(=O)NC(C)(C)C)c2ccc3c(c2)OCO3)c1	none
CCOc1ccc2c(c1)C(=O)c1cc(OCC(=O)O)ccc1-2	EPAC2 antag inconclusive
CCOC(=O)C(C)Sc1nnc(-c2c[nH]c3ccccc23)n1C (stereo not given)	none
O=C(Nc1ncc(Cc2ccccc2)s1)C1CCN(C(=O)c2ccco2)CC1	none (no result: EPAC1 ag, USP1 inh, EPAC2 antag, EPAC1 antagonist, EPAC2 ag)
COc1cc(-c2ccno2)ccc1S(=O)(=O)N1CCN(c2ccc(C(C)=O)cc2)CC1	none (no result: EPAC1 ag, BRCA1 expr up, EPAC2 antag, EPAC1 antagonist, EPAC2 ag)
Cc1ccc(C(=O)Nc2ccc3c(c2)ncn3C)cc1	BRCA1 expr up inconclusive
Cc1cc(C(=O)COc2cccc([N+](=O)[O-])c2)c(C)n1C1CC1	BRCA1 expr up 7.08µM
CCC(=O)c1ccc(OCC(O)Cn2nc(C)cc2C)cc1 (stereo not given)	none
CCOc1ccc(C(=O)Nc2ccc3nc(N4CCN(CC)CC4)cc(C)c3c2)cc1	none
Clc1ccc(-[n+]2c(-c3cccc(Br)c3)[nH]c3nc4ccccc4nc32)cc1	none
CC(C)(C)C(=O)[C@@H]1[C@@H]2C(=O)N(C3CCCCC3)C(=O)[C@@H]2[C@H]2c3ccccc3C=CN12	USP1 inh 25µM
N=C1SC(c2ccccc2)C(=O)N1c1ncc(Cc2ccccc2Cl)s1 (stereo not given)	EPAC1 antagonist 71µM
Cc1nc(CN(C)C(=O)c2cc(COc3c(F)cccc3F)on2)cs1	none
O=C(NCC1CCN(Cc2ccccc2F)CC1)Nc1cccc(Br)c1	none
Cc1ccc(C(c2nc3ccccc3[nH]2)n2c(-c3ccccc3)nc3ccccc32)cc1 (stereo not given)	BRCA1 expr up 4.5µM (no result: USP1 inh)
Cc1nc2nncn2c(Nc2ccccc2)c1C	none (no result: EPAC1 ag, EPAC2 antag, EPAC1 antagonist, EPAC2 ag)
O=C1c2cccc3cc([N+](=O)[O-])cc(c23)C(=O)N1/N=C/c1ccc(O)cc1O	EPAC1 antagonist 79.4µM
CC(=O)Nc1cccc(NC(=O)c2ccc(COc3ccccc3)cc2)c1	BRCA1 expr up 2.2µM
CC(=O)N/N=c1\sc2ccccc2n1C	none
Cc1nc(CN(C)c2ncnc3ccc(-c4ccc5c(c4)OCO5)cc23)cs1	EPAC2 antag 31.6µM (no result: USP1 inh)
O=C(c1ccc2nc(Cc3ccccc3F)oc2c1)N1CCCC1	BRCA1 expr up 5.6µM
COc1cc(/C=C2\SC(=S)N(NS(=O)(=O)c3ccc(C)cc3)C2=O)cc(OC)c1OC	EPAC2 antag 50µM, EPAC1 antagonist 79µM
CC(=O)Nc1ccc(NC2=C/C(=N/S(=O)(=O)c3cccs3)c3ccccc3C2=O)cc1	USP1 inh 16µM
Clc1ncccc1-c1nnn(-c2ccccc2Br)n1	BRCA1 expr up inconclusive, EPAC2 antag inconclusive
CCN(CC)C(=O)c1ccccc1NC(=O)CN1C(=O)c2ccccc2S1(=O)=O	EPAC1 antagonist inconclusive
CCn1c(SC(C)C(=O)NCc2ccco2)nnc1-c1ccccc1 (stereo not given)	none (no result: EPAC1 ag, USP1 inh, EPAC2 antag, EPAC1 antagonist, EPAC2 ag)
CC(=O)NC(c1ccccc1)c1c(O)ccc2ccccc12 (stereo not given)	EPAC2 antag 39.8µM
CN(C)c1ccc(/C=C/c2ccnc3c(N)cccc23)cc1	none (no result: EPAC1 ag, USP1 inh, EPAC2 antag, EPAC1 antagonist, EPAC2 ag)
